According to PubChem BioAssay AID686978 (National Center for Advancing Translational Sciences (NCATS), 2013):
The campaign covered roughly 420,000 compounds. About 64,000 (15%) were called active. Not shown: some 27% with an inconclusive outcome. Calls follow the shape of the dose curve; as a rule, active = well fitted inhibition curve with a large enough effect; inconclusive = small, poorly fitted or top-dose-only effect; inactive = flat fitted curve, though single readings scatter. Not all results are given here.

Test: qHTS for Inhibitors of human tyrosyl-DNA phosphodiesterase 1 (TDP1): qHTS in cells in absence of CPT; also: nearly all actives have a fitted effect of over 55% in size
Details: DT40 Tdp1-/- hTDP1 cells, no CPT, ATP luminescence, 48 h; activity change, negative = growth inhibition: at 46.2 µM (top of the series)
How it was run: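 Camptothecin absent (DMSO only). Human TDP1-complemented DT40 knockout cells, 400 cells/well, 37 °C for minimum 48 hr; ATP measured via CellTiter-Glo, 30 min dark incubation, luminescence.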
% is scaled to controls: 0 for no effect and ±100 for the full control effect; potency is read from the fitted curve at half-maximal effect.

SMILES	activity change, negative = growth inhibition	Potency
COc1cccc(C(NC(C)=O)c2nc(-c3ccccc3OC)cs2)c1 (stereo not drawn)	-25.4% (inactive)	
COCCC(=O)N1CCC(Oc2ccc(C(=O)NCc3ccon3)cc2)CC1	-24.7% (inactive)	
O=C(NCc1ccco1)/C(=C/c1ccco1)NC(=O)c1ccccc1	-12.2% (inactive)	
C#CCOCCOCCOCCNc1nc(N2CCN(C(=O)C([C@@H](C)O)n3cc([C@@H](N)CCCCN)nn3)CC2)nc(N2CCN(C(=O)[C@H](CCCCN)n3cc(CN)nn3)CC2)n1 (stereo partly drawn)	-15% (inactive)	
CCc1nc2ccc(C(=O)N(C)Cc3ccco3)cn2c1N(C)C(=O)Cc1ccccc1	-17% (inactive)	
COc1cc(Cl)c(C)cc1Nc1nnc(-n2nc(C)cc2C)c2ccccc12	-24% (inactive)	
CC(=O)c1ccc(OCC(O)CN2CCN(S(=O)(=O)c3cccc(Br)c3)CC2)cc1 (stereo not drawn)	-22.2% (inactive)	
O=S(=O)(c1cccc(-c2cn3ccccc3n2)c1)N1CCCC1	-13.3% (inactive)	
COC(=O)C1=C(C(=O)OC)C2(OC1c1ccc(Br)cc1)C(=O)c1ccccc1C2=O (stereo not drawn)	9.73% (inactive)	
COc1ccc(C(=O)NCC(=O)N/N=C/c2ccc([N+](=O)[O-])s2)cc1OC		16.4 µM (active)
C/C(=C/C(=O)N1CCN(C)CC1)C(=O)O	-3.36% (inactive)	
CC1(C)NC(=O)N(CCOc2cccc(Oc3ccccc3)c2)C1=O	-8.49% (inactive)	
COc1cc2[nH]c(=S)n(Cc3ccc(F)cc3)c(=O)c2cc1OC	-23.7% (inactive)	
CCOc1ccc(NC(=O)C2CCN(C(=O)N3CCOc4ccccc43)CC2)cc1		20.6 µM (active)
O=S(=O)(Nc1cc(Cl)ccc1N1CCOCC1)c1ccccc1Cl	-1.88% (inactive)	
COc1ccc(NC(=O)CC2C(=O)OCC3CCCCN32)cc1Cl (stereo not drawn)	-13.6% (inactive)	
CCC1=[N+]([O-])C(C)(/C(C)=N\O)N(O)C1(C)C (stereo not drawn)	4.6% (inactive)	
O=C(Nc1nnc(-c2ccccc2)o1)c1cccc(S(=O)(=O)N2CCOCC2)c1		16.4 µM (active)
COCCCNc1ccn2nc(-c3ccc(CC(C)C)cc3)cc2n1	-25.7% (inactive)	
COCc1nc2ccccc2n1Cc1ccccc1Br		16.4 µM (active)
Cc1cc(=O)n2nc(N3CCCC(C(=O)NCc4ccc(Cl)cc4)C3)sc2n1 (stereo not drawn)	-14.3% (inactive)	
Cc1nc2ccc(S(=O)(=O)N(C)CC(=O)NC(C)c3ccccc3)cc2s1 (stereo not drawn)	3.67% (inactive)	
O=S(=O)(NCc1ccco1)c1cnc(Cl)c(Cl)c1	3.34% (inactive)	
COc1ccc(NC(=O)C(=O)NCC(=O)Nc2cccc(C(F)(F)F)c2)cc1	10% (inactive)	
Cc1cccc(Nc2nnc(SCC(=O)c3c(N)n(C4CC4)c(=O)[nH]c3=O)s2)c1C		11.6 µM (active)
O=C1CC(c2ccc(F)cc2F)c2cc3c(cc2N1)OCO3 (stereo not drawn)	-22.4% (inactive)	
COc1ccccc1CNC(=O)CCn1c(=O)sc2ccccc21	-9.01% (inactive)	
CCOC(=O)C1CCN(C(=O)CN2C(=O)NC(C)(c3ccc4cc(OC)ccc4c3)C2=O)CC1 (stereo not drawn)		10.3 µM (active)
